A selection: hits, their analogues and other compounds. The true share with any hit is near 10%.
Luciferase inh = Photinus pyralis luciferase inhibition | purified P. pyralis luciferase, luminescence, biochemical | 76,000 compounds, 2.5% hits | AID 1347043 | Potency, µM (highest dose often 115 µM), hits mostly inhibitors | P08659; further: nearly all actives have a fitted effect of over 65% in size
Target sequence (P08659 whole entry, looked up): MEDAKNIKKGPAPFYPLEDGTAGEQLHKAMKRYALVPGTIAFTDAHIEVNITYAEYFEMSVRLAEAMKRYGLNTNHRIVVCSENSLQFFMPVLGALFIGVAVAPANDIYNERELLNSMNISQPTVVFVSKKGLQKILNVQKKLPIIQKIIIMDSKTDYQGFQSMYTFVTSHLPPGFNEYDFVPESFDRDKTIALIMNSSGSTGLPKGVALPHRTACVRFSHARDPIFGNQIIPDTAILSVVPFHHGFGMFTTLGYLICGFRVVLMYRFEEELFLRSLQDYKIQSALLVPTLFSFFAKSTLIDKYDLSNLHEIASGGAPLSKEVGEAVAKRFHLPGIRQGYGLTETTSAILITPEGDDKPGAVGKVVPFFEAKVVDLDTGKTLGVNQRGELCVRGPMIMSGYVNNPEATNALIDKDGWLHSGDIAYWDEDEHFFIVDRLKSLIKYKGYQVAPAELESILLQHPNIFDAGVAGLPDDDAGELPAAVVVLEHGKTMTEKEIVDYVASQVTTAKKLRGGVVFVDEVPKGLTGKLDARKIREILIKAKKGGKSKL
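Purified 10nM P. pyralis luciferase with 10uM D-luciferin and 10uM ATP in 50mM Tris acetate pH 7.5, 10mM Mg acetate, 0.01% Tween-20, 0.05% BSA. qHTS titration; luminescence read by CCD imager.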
NPR1 antag = antagonists of human natriuretic peptide receptor Npr1; 76,000 compounds, 1.6% hits; P16066; AID 1347048; HEK293 hNpr1 GloSensor cGMP, ANP-stimulated luminescence; Potency, µM (highest dose often 46.3 µM), actives largely listed as inhibitors; calls by dose curve; further: nearly all actives have a fitted effect of over 60% in size
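HEK293 cells stably expressing human Npr1 and cGMP GloSensor pGS-40F, loaded 2 h with 2% GloSensor reagent, given compound 30 min at room temperature. Luminescence read before and 20 min after 0.1 nM hNppA.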
NIH3T3 tox = cytotoxic compounds in NIH 3T3 cells; Potency, µM (series often up to 96.7 µM), hits mostly inhibitors; 94,000 compounds, 4.3% hits; NIH 3T3 viability, CellTiter-Glo ATP luminescence, 48-72 h; AID 1345082; further: nearly all actives have a fitted effect of over 55% in size
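Luminescent ATP readout (CellTiter-Glo, 10 min RT) after 48 or 72 hr compound exposure of NIH 3T3 cells seeded at 400 cells/well in 1536-well format; quantitative HTS.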
GPT2 inhibitor = inhibitors of human GPT2 alanine aminotransferase | Q8TD30 | Recombinant GPT2, coupled pyruvate oxidase/HRP Amplex Red fluorescence | Potency, µM (highest dose often 57.7 µM), hits mostly inhibitors | 100,000 compounds, 0.25% hits | AID 1671188; further: nearly all actives have a fitted effect of over 60% in size
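Recombinant GPT2 (10ng/uL) with 250uM a-KG and 2mM L-alanine, 30 min at room temperature, in HEPES pH 7.5 buffer. Pyruvate detected by pyruvate oxidase/HRP/Amplex Red fluorescence after 30 min in the dark; AOA (50uM) as positive control.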
HEK cytotox = cytotoxic compounds in HEK 293 cells | HEK 293 viability, ATP luminescence (CellTiter-Glo), 48-72 h | AID 1345083 | 94,000 compounds, 6.6% hits | Potency, µM (top dose mostly 115 µM), actives largely listed as inhibitors; further: nearly all actives have a fitted effect of over 60% in size
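ATP-coupled CellTiter-Glo luminescence served as viability read-out, recorded 10 min after reagent addition at room temperature. HEK 293 cells, 250 cells/well, had been incubated with pintool-transferred compound for 48 or 72 hr at 37 degree Celsius.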
A number is an active result; i = inactive; ? = inconclusive; nt = not tested or not shown; ! = repeats disagree; [ ] = another dose, or the depositor's remark. Unless noted, the call rests on the fitted dose curve; in most records, active means well fitted curve in the direction sought with a large enough effect; inconclusive means small, poorly fitted or top-dose-only effect, or another doubt; inactive means no such curve, though single readings can be large; an effect the other way counts as inactive or inconclusive.

SMILES | Luciferase inh | NPR1 antag | NIH3T3 tox | GPT2 inhibitor | HEK cytotox
CCN(CC)C(=O)c1coc(COc2ccc3c(c2)C(c2ccc(C)cc2)N(C(=O)C2CC2)CC3)n1 (stereo not drawn) | i | i | ? | i | 10µM
COc1ccc2nc(C[C@@H]3C[C@@H](C(C)C)[C@H](CN4C(=O)C(C)=C(C)C4=O)C=C3C)[nH]c2c1 | i | i | ? | i | ?
Cc1nc(-c2cccc(Cl)c2)n(CC(=O)Nc2ccccc2F)c(=O)c1CCO | i | i | ? | i | 44.7µM
CC(C)C(=O)N1CCC(Oc2ccccc2-c2nc(-c3cnccn3)no2)C1 (stereo not drawn) | i | i | i | i | i
Cn1cncc1CNC(=O)c1nc(-c2cccc(N3CCOCC3)c2)cc2c1ccn2C | i | i | 50µM | i | ?
Cc1ccsc1-c1[nH]nc2ncc(-c3cccc(CO)c3)nc12 | ? | i | ? | i | 79µM
O=C1N(Cc2ccc(F)c(F)c2)CCCC12CCN(c1nc3ccccc3o1)C2 (stereo not drawn) | 39.8µM | i | 39.8µM | i | ?
CN(CC1CCOC1)S(=O)(=O)c1ccccc1Br (stereo not drawn) | i | i | i | i | i
COc1ccc(-c2cc3c(c(OC)c2)OCCNC3)nn1 | i | i | i | i | i
Cc1noc(C)c1-c1cc2c(cc(-c3ccccc3)n2C)c(Nc2ccncn2)n1 | i | i | ? | i | 32µM
COC(=O)c1ccc2nc(C[C@@H]3C[C@@H](C(C)C)[C@H](CN(C)C)C=C3C)[nH]c2c1 | i | i | 71µM | ? | ?
O=C(NC1CC1)c1nc2sccn2c1-c1ccc(F)cc1 | nt | nt | i | i | i
CCN(CC)C(=O)CCc1c(C)nn(-c2ccc(F)cc2)c1Oc1ccccc1 | i | i | ? | i | ?
CCc1nc(CC)n2ccn(Cc3ccc(C#N)cc3)c(=O)c12 | i | i | i | i | i
O=C(c1cccnc1)N1CCCC(n2cc(-c3nc(-c4ccccc4)no3)nn2)C1 (stereo not drawn) | i | ? | i | i | ?
Cc1ccc(C2c3cc(OCc4nc(C(=O)NCC5CC5)co4)ccc3CCN2C(=O)C2CC2)cc1 (stereo not drawn) | i | i | 28.2µM | i | 35.5µM
Cc1ncsc1C(=O)N1CCC2(CC1)OC(=O)N(Cc1ccccc1)C2(C)c1cccnc1 (stereo not drawn) | i | i | 22.4µM | i | i
COc1ccccc1Nc1ncc2c(n1)CN(C(=O)c1cccc(O)c1)CCN2 | i | i | i | i | 100µM
COCCN1Cc2ccc(NCC(C)C)nc2C(C)(C(=O)Nc2ccccc2)C1 (stereo not drawn) | i | i | ? | i | ?
CC1(C)[C@H](Cc2cc(COc3ccccc3)on2)C[C@@H]1NC(=O)COc1ccccc1 | i | ? | 63µM | i | 50µM
CC(C)c1nc2c(c(-c3ccc(O)cc3)n1)CN(Cc1ccc(C(F)(F)F)cc1)CC2 | i | i | ? | i | 39.8µM
CC(C)(C)NC(=O)N1CCCN(C(=O)C2CC2)C(c2ccccc2)CC(=O)NCC1 (stereo not drawn) | i | i | i | i | i
CC(C)OC(=O)N1CCC(Oc2ccc3c(cnn3CCC(=O)O)c2)CC1 | i | i | ? | i | i
Cc1nc(-c2cccc(Cl)c2)n(CC(=O)Nc2ccc3c(c2)OCO3)c(=O)c1CCO | i | i | ? | i | 39.8µM
COc1ccccc1-n1c(=O)c(C(=O)N2CCN(C(=O)c3ccccc3F)CC2)nc2cccnc21 | nt | nt | i | i | i
SMILES | Luciferase inh | NPR1 antag | NIH3T3 tox | GPT2 inhibitor | HEK cytotox
CC(C)CNC(=O)CN1CCOc2c(O)cc(-c3cccc(Cl)c3)cc2C1 | i | i | ? | i | ?
O=C(CCC1CCN(C(=O)c2ccccc2F)CC1)NCc1ccco1 | ? | i | i | i | i
COCCNC(=O)[C@@H]1C[C@@H](O)CN1C1CCN(C(=O)c2ccccc2F)CC1 | i | i | i | i | i
Cc1ccc(C(=O)N2CCCC2C(=O)N2CCC(N3CCOCC3=O)CC2)cc1 (stereo not drawn) | nt | nt | i | i | i
O=C(NCC1CC1)C1CCN(c2nc3ncccc3o2)CC1 | nt | nt | i | i | i
O=C(NC1CCN(Cc2ccc(-c3ccsc3)cc2)C1)c1ccccc1F (stereo not drawn) | nt | nt | ? | i | ?
COc1ccccc1CN1CCOc2cc([S+](=O)([O-])N(C)C)ccc2C1 | i | i | ? | i | 89.1µM

From PubChem
